HT1080 IDH1KD tx = toxicity to HT-1080 IDH1 knockdown cells (counter line); HT-1080 IDH1 knockdown viability, ATP luminescence, 48 h; Potency, µM (top dose mostly 46.1 µM), hits mostly cytotoxic; hit rate 2% among 360,000; AID 686971
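% activity derives from luminescence (CellTiter-Glo), normalised to DMSO and no-cell wells. HT-1080-IDH1KD cells, 750/well, had 48 h compound exposure at 37 °C.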
HepG2 viability = kills HepG2 cells in TGF-b inhibitor counter-screen; AID 588856; Potency, µM (doses to about 46.1 µM), hits mostly cytotoxic; hit rate 0.76% among 410,000; HepG2 CAGA-GFP viability, ATP luminescence, 18 h
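CellTiter-Glo luminescence gave cytotoxicity after 18 hours at 37 degrees C. The cells were HepG2 CAGA-GFP in 1% FBS DMEM, stimulated with 500 pg/mL TGF-beta after compound addition. %Activity was normalised to no-cell wells (complete cell-killing) and DMSO (no toxicity), and curves were fitted and classified.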
ATXN2 expr inh = reduces ATXN2 reporter expression in HEK-293 cells; HEK-293 ATXN2-luciferase reporter, luminescence, 24 h; Potency, µM (doses to about 57 µM), actives largely listed as inhibitors; hit rate 0.72% among 360,000; AID 1745845; also: nearly all actives have a fitted effect of over 55% in size
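qHTS (up to 57 uM final) was run with 24 h compound exposure of reporter cells at 37 °C. Each well was multiplexed: SteadyGlo luminescence measured ATXN2-luciferase expression after a fluorogenic Gly-Phe-AFC viability readout (25 uM final).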
TGFb inhibitor = inhibitors of TGF-b signaling; Potency, µM (doses to about 46.1 µM), most hits filed as inhibitors; hit rate 1.2% among 410,000; AID 588855; HepG2 CAGA-GFP TGF-b/SMAD3 reporter, GFP fluorescence, 18 h; TGF-beta stimulated, 500 pg/mL final; also: nearly all actives have a fitted effect of over 65% in size
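First, reporter cells (HEPG2 CAGA-GFP) rested 2 h at 37 degrees C. Next, compounds were pinned in and TGF-beta added to 500 pg/mL final. After 18 h, GFP was imaged per cell and summed per well.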
HT1080NT lethal = kills 2HG-producing HT-1080-NT fibrosarcoma cells | hit rate 1.6% among 360,000 | HT-1080-NT fibrosarcoma viability, CellTiter-Glo ATP luminescence, 48 h | Potency, µM (top dose mostly 46.1 µM), most hits filed as cytotoxic;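 also: NT is the 2HG producing partner of a matched IDH1 knockdown line; nearly all actives have a fitted effect of over 55% in size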
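A 48-hour cytotoxicity screen used HT-1080-NT cells plated 2 hours before compound delivery. ATP-based CellTiter-Glo luminescence measured viability, normalized to DMSO and no-cell controls.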
ATXN viability = cell viability loss in ATXN counter-screen | S2 cells (HEK-293 line with an ATXN2-luciferase reporter) viability, CellTiter-Fluor protease fluorescence, 24 h | Potency, µM (top dose mostly 56.7 µM), hits mostly cytotoxic | hit rate 0.49% among 400,000 | AID 651635; also: nearly all actives have a fitted effect of over 40% in size
A number is an active result; [ ] = dose if it differs, or a comment. The list is not random: actives were taken first. Their share in the collection is about 3.8%. Calls follow the shape of the dose curve; as a rule, active = well fitted curve in the direction sought with a large enough effect; inconclusive = small, poorly fitted or top-dose-only effect, or another doubt; inactive = no such curve, though single readings can be large; an effect the other way counts as inactive or inconclusive.

How did Cn1ncc2c(NCc3ccco3)ncnc21 do in these assays?
HepG2 viability: inactive; TGFb inhibitor: inactive

What do the screens show for `O=C(c1ccc2c(=O)n(CC3CCCO3)c(=S)[nH]c2c1)N1CCN(C(=O)c2ccco2)CC1` (stereo not given)?
HT1080 IDH1KD tx: inactive; HT1080NT lethal: inactive

How did CCOC(=O)C1=CC[C@@H](c2ccc([N+](=O)[O-])cc2)N(S(=O)(=O)c2ccc(C)cc2)[C@H]1c1ccccc1 do in these assays?
HT1080 IDH1KD tx: inactive; HepG2 viability: inactive; ATXN2 expr inh: inactive; TGFb inhibitor: inactive; HT1080NT lethal: inactive; ATXN viability: inactive

Results for Oc1c(Cl)cc(Cl)c2c1NCCC2 ?
HT1080 IDH1KD tx: inactive; HepG2 viability: inactive; ATXN2 expr inh: inconclusive; TGFb inhibitor: 14.1µM; HT1080NT lethal: inactive; ATXN viability: inconclusive

What do the screens show for `CCN(CC)c1ccc(C=Nc2cccc(S(=O)(=O)N3CCOCC3)c2)c(O)c1`?
HT1080 IDH1KD tx: inactive; HepG2 viability: inactive; ATXN2 expr inh: inactive; TGFb inhibitor: inactive; HT1080NT lethal: inactive; ATXN viability: inconclusive

How did O=C(CN1CCN(S(=O)(=O)c2ccc(Br)cc2)CC1)Nc1ccccc1F do in these assays?
HT1080 IDH1KD tx: inactive; HepG2 viability: 14µM; ATXN2 expr inh: inactive; TGFb inhibitor: inactive; HT1080NT lethal: inactive; ATXN viability: inactive

How did Nc1nc(NCc2ccc(F)cc2)c2[nH]cnc2n1 do in these assays?
HepG2 viability: inactive; TGFb inhibitor: inactive

Results for Cc1ccc(C(=O)Nc2cccc3ccccc23)o1 ?
HT1080 IDH1KD tx: inactive; HepG2 viability: inactive; ATXN2 expr inh: inactive; TGFb inhibitor: inactive; HT1080NT lethal: inactive; ATXN viability: inactive

Results for Cc1cc(Cl)cc(C)c1OCCNCc1ccccc1 ?
HT1080 IDH1KD tx: inconclusive; HepG2 viability: inactive; ATXN2 expr inh: inactive; TGFb inhibitor: inactive; HT1080NT lethal: 18µM; ATXN viability: inactive

What do the screens show for `CCC/C(=C1/c2ccccc2C(=O)N1c1ccccc1)c1ccc2[nH]ccc2c1`?
HT1080 IDH1KD tx: inconclusive; HepG2 viability: inactive; ATXN2 expr inh: inactive; TGFb inhibitor: 11µM; HT1080NT lethal: inconclusive; ATXN viability: inconclusive

Results for O=C(c1cnn(-c2nccc(-c3ccccc3F)n2)c1C1CC1)N1CCN(CCO)CC1 ?
ATXN viability: inactive

Results for N=c1c2c(-c3ccccc3)c(-c3ccccc3)n(Cc3ccco3)c2ncn1CCCO ?
HT1080 IDH1KD tx: 8.2µM; HepG2 viability: 18µM; ATXN2 expr inh: inactive; TGFb inhibitor: 25µM; HT1080NT lethal: 21µM; ATXN viability: inactive

How did COc1cc(OC)cc(C(=O)N/N=C(\C)CC(=O)Nc2ccccn2)c1 do in these assays?
HT1080 IDH1KD tx: 3.3µM; HepG2 viability: inactive; ATXN2 expr inh: inactive; TGFb inhibitor: inactive; HT1080NT lethal: 2.6µM; ATXN viability: inactive

Results for Cc1ccc2onc(CNC(=O)N3CCN(c4cccc(C)c4C)CC3)c2c1 ?
HepG2 viability: inactive; ATXN2 expr inh: inconclusive; TGFb inhibitor: inconclusive; ATXN viability: inconclusive

How did COc1ccc(C=CC(=O)c2cc(O)ccc2O)cc1 do in these assays?
HT1080 IDH1KD tx: 18µM; HepG2 viability: inactive; ATXN2 expr inh: inactive; TGFb inhibitor: inactive; HT1080NT lethal: 16µM; ATXN viability: inactive

What do the screens show for `CC(NC(=O)C1CCN(Cc2ccccc2)CC1)c1cccc2ccccc12` (stereo not given)?
HT1080 IDH1KD tx: inconclusive; HepG2 viability: inactive; ATXN2 expr inh: inactive; TGFb inhibitor: inactive; HT1080NT lethal: inconclusive; ATXN viability: inactive

Results for COCc1c(C(=O)N2CC3CCC2C3)cnn1-c1nccc(-c2ccccc2OC)n1 (stereo not given) ?
ATXN viability: inactive

How did COc1ccc(C(C)=O)cc1CSc1nc2ccccc2c(=O)n1-c1ccccc1 do in these assays?
HT1080 IDH1KD tx: inactive; HepG2 viability: inactive; ATXN2 expr inh: inconclusive; TGFb inhibitor: inactive; HT1080NT lethal: inconclusive

How did CCN(CC)CCNC(=O)c1ccc2c(=O)n(C3CCCC3)c(=S)[nH]c2c1 do in these assays?
HT1080 IDH1KD tx: 20µM; HepG2 viability: inactive; ATXN2 expr inh: inactive; TGFb inhibitor: inactive; HT1080NT lethal: inconclusive; ATXN viability: inactive

What do the screens show for `CCC1CCCCN1CCCNC(=O)c1ccc2c(c1)N(Cc1ccc(F)cc1)C(=O)c1ccccc1S2=O` (stereo not given)?
HT1080 IDH1KD tx: 23µM; HepG2 viability: inactive; ATXN2 expr inh: inconclusive; TGFb inhibitor: inconclusive; HT1080NT lethal: 21µM; ATXN viability: inconclusive

What do the screens show for `COc1cc(-c2ccc(N=Nc3ccc4c(S(=O)(=O)O)cc(S(=O)(=O)O)c(N)c4c3O)c(OC)c2)ccc1N=Nc1ccc2c(S(=O)(=O)O)cc(S(=O)(=O)O)c(N)c2c1O`?
ATXN viability: inactive

How did Cc1cc(C)c2sc(N(CCCN(C)C)C(=O)c3ccc(S(=O)(=O)N4CCCc5ccccc54)cc3)nc2c1 do in these assays?
HT1080 IDH1KD tx: inconclusive; HepG2 viability: inactive; ATXN2 expr inh: inconclusive; TGFb inhibitor: inconclusive; HT1080NT lethal: 18µM; ATXN viability: 28µM

What do the screens show for `CCCNC(=O)CS(=O)(=O)Cc1nc(-c2ccccc2C)oc1C`?
HT1080 IDH1KD tx: inactive; HepG2 viability: inactive; ATXN2 expr inh: inactive; TGFb inhibitor: inactive; HT1080NT lethal: inactive; ATXN viability: inconclusive

What do the screens show for `COc1ccc(N2CCN(C(=O)C3CCN(S(=O)(=O)c4cn(C)cn4)CC3)CC2)cc1`?
HepG2 viability: inactive; TGFb inhibitor: inactive

How did CC(=O)Nc1cccc(NC(=O)c2ccc(C(=O)Nc3cccc(NC(C)=O)c3)nc2)c1 do in these assays?
HT1080 IDH1KD tx: inactive; HepG2 viability: inactive; ATXN2 expr inh: inactive; TGFb inhibitor: inactive; HT1080NT lethal: inactive; ATXN viability: inactive

Results for NC(CCc1ccccc1)c1csc(NC(=O)Nc2cccc(C(F)(F)F)c2)n1 (stereo not given) ?
HT1080 IDH1KD tx: 21µM; HepG2 viability: 11µM; ATXN2 expr inh: inconclusive; TGFb inhibitor: inconclusive; HT1080NT lethal: 16µM

Results for COc1cccc(/C=N/NC(=O)C(=O)NCc2ccco2)c1O ?
HT1080 IDH1KD tx: 7.1µM; HepG2 viability: inactive; ATXN2 expr inh: inactive; TGFb inhibitor: inactive; HT1080NT lethal: 8.9µM; ATXN viability: inactive

Results for CCc1cccc(C)c1NC(=O)c1cc(S(=O)(=O)N(Cc2ccc(C(=O)OC)cc2)Cc2ccc(OC)c(OC)c2)ccc1F ?
HepG2 viability: inactive; TGFb inhibitor: inactive

How did Cc1cc(C(=O)N(Cc2cc3cc4c(cc3nc2N2CCOCC2)CCC4)CC2CCCO2)c(=O)[nH]c1C (stereo not given) do in these assays?
ATXN viability: inactive

Results for COCc1ccc(CN2Cc3ccccc3OC(c3ccccc3F)C2)o1 (stereo not given) ?
ATXN viability: inactive

Results for CSc1ccc(/C=C2\C=C(C(O)c3ccc(SC)cc3)c3ccccc32)cc1 (stereo not given) ?
HepG2 viability: inactive; TGFb inhibitor: inactive

What do the screens show for `CCc1ccccc1NC(=O)N1CC(CC)Oc2ccc(Cl)cc21` (stereo not given)?
HepG2 viability: inactive; TGFb inhibitor: inactive

Assay outcomes: PubChem, National Center for Advancing Translational Sciences (NCATS)
